This is a sample that favours compounds with a hit; in the whole collection about 2.4% have one here.
Pol eta inh-1 = qHTS for Inhibitors of Polymerase Eta | DNA polymerase eta (Homo sapiens), Q9Y253 | AID 588591, 2011 | Potency, µM (highest dose often 114 µM), without a hit: at the highest dose activity change, negative = inhibition, hits mostly inhibitors | recombinant Pol eta, fluorescent DNA replication assay | actives 1.2% (n = 390,000); note: % is set by controls: 0 for no effect and ±100 for the full control effect
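Pol eta (10 nM) was preincubated with compounds for 15 min at room temperature, after which fluorescent replication substrate (50 nM final) was added to start the reaction. Fluorescence was read kinetically at 0 and 10 min.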
WRN inhibitor = qHTS for Inhibitors of WRN Helicase; Potency, µM (highest dose often 114 µM), inactives show at the top dose activity change, negative = inhibition, usual class: inhibitors; WRN helicase unwinding, fluorescent forked duplex, kinetic; actives 0.46% (n = 360,000); note: % is set by controls: 0 for no effect and ±100 for the full control effect; nearly all actives have a fitted effect of over 55% in size
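Fluorescence dequenching readout, ex 525 nm/em 598 nm, kinetic mode: forked duplex DNA (100 nM final) with adjacent fluorophore and quencher unwound by WRN (20 nM final) with 2 mM ATP. Compound preincubation 15 min, room temperature.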
Pol iota inh = qHTS for Inhibitors of Polymerase Iota; DNA polymerase iota (Homo sapiens), Q9UNA4; Pol iota fluorescent replication assay, 10 min; Potency, µM (doses to about 115 µM), for the others: at the highest dose activity, negative = inhibition, usual class: inhibitors; actives 1% (n = 390,000)
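Pol iota at 10 nM preincubated 15 min with compounds at room temperature; reaction started with fluorescent substrate, 50 nM final. Fluorescence read kinetically at 0 and 10 min; buffer-only wells as negative control.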
Pol kappa inh-1 = qHTS for Inhibitors of Polymerase Kappa. DNA polymerase kappa (Homo sapiens), Q9UBT6. purified Pol kappa, fluorescent DNA synthesis assay, 10 min. Potency, µM (titrated, usually from 107 µM), inactives show at the highest dose activity, negative = inhibition, hits mostly inhibitors. actives 0.53% (n = 400,000); note: % is set by controls: 0 for no effect and ±100 for the full control effect
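First, compounds were pin-transferred onto 10 nM Pol kappa. After 15 min at room temperature, substrate was added to 50 nM final. Fluorescence was then measured kinetically at 0 and 10 min.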
FEN1 inh = qHTS Assay for the Inhibitors of Human Flap endonuclease 1 (FEN1); Recombinant FEN1 flap cleavage, fluorescence, 15 min; Potency, µM (series often up to 114 µM), for inactives: at the highest dose activity change, negative = inhibition, hits mostly inhibitors; actives 0.35% (n = 390,000); note: % is set by controls: 0 for no effect and ±100 for the full control effect; nearly all actives have a fitted effect of over 65% in size
Target sequence (P39748 whole entry, looked up): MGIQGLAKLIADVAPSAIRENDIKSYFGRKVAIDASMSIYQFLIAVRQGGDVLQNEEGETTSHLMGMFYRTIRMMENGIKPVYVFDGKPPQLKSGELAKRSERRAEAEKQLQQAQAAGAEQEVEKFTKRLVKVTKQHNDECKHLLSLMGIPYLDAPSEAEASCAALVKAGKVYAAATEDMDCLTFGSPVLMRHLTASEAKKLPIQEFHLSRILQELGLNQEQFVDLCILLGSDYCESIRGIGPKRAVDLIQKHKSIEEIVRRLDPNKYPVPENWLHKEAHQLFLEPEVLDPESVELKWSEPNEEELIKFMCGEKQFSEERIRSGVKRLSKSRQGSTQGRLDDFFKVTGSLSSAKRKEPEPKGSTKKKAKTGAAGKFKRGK
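Concentration–response screening of FEN1 (10 nM): 15 min compound preincubation at room temperature, reaction started with 50 nM substrate and read at 0 and 15 min. Corrected, normalized data were fitted by a four-parameter Hill equation.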
POLB inh = qHTS Assay for Inhibitors of DNA Polymerase Beta; P06746; Pol beta primer extension/strand displacement, fluorescence kinetic; Potency, µM (highest dose often 114 µM), for inactives: at the top dose activity change, negative = inhibition, hits mostly inhibitors; actives 1.3% (n = 340,000); AID 485314, 2010; note: % is set by controls: 0 for no effect and ±100 for the full control effect
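Pol beta (10 nM) and compounds were preincubated 15 min at room temperature, then 50 nM substrate (final) started primer extension/strand displacement. Reads were taken at 0 and 10 min; concentration-response data were fitted to a four-parameter Hill equation.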
TbPGK inh = qHTS for inhibitors of Phosphogylcerate Kinase: Hit Validation Screen | shares compounds with Pol kappa inh-1 | TbPGK coupled GAPDH assay, Kinase-Glo luminescence | Potency, µM (highest dose often 57.5 µM), inactives show at the top dose activity change, negative = inhibition, actives largely listed as inhibitors | actives 79% (n = 500) | AID 686980, 2013; note: % is set by controls: 0 for no effect and ±100 for the full control effect; nearly all actives have a fitted effect of over 65% in size
POLI cherry-pick = qHTS for Inhibitors of Polymerase Iota: Confirmatory Assay for Cherry-picked Compounds | shares compounds with Pol kappa inh-1 | Pol iota primer extension, TAMRA/BHQ fluorescence | Potency, µM, usual class: inhibitors | actives 77% (n = 1,500) | AID 720496, 2013
Pol kappa inh-2 = qHTS for Inhibitors of Polymerase Kappa: Confirmatory Assay for Cherry-picked Compounds | shares compounds with Pol eta inh-1 | purified Pol-kappa, fluorescent strand-displacement substrate | Potency, µM, most hits filed as inhibitors | actives 76% (n = 920) | AID 720501, 2013
Pol eta inh-2 = qHTS for Inhibitors of Polymerase Eta: Confirmatory Assay for Cherry-picked Compounds. actives 64% (n = 2,600). AID 720502, 2013. shares compounds with Pol eta inh-1. Pol eta primer extension, TAMRA/BHQ fluorescence, 10 min. Potency, µM, actives largely listed as inhibitors
* marks the source's active call; other numbers are inactive results; u = inconclusive; x = not tested or not shown; ! = not confirmed by another sample; [ ] = dose if it differs, or a comment. Calls come from the whole dose curve; as a rule, active = well fitted curve in the direction sought with a large enough effect; inconclusive = small, poorly fitted or top-dose-only effect, or another doubt; inactive = no such curve, though single readings can be large; an effect the other way counts as inactive or inconclusive. Potency is the fitted concentration of half-maximal effect.

SMILES | Pol eta inh-1 | WRN inhibitor | Pol iota inh | Pol kappa inh-1 | FEN1 inh | POLB inh | POLI cherry-pick | Pol kappa inh-2 | Pol eta inh-2 | others
COc1cc(C(c2c(C)[nH][nH]c2=O)c2c(C)[nH][nH]c2=O)cc(Cl)c1O | -9.2% | 3.7% | -0.5% | 2.5% | -19.4% | 2.9% | x | x | x
O=C(N/N=C/c1ccc(F)cc1)c1cc(-c2ccco2)nc2ccccc12 | 1.58µM* | 39.8µM* | 7.94µM* | 14.1µM* | 79.4µM* | 3.55µM* | 7.52* | 10.6* | 21.3* | TbPGK inh=8.19µM*
CC(C)COc1ccc(-c2nn(-c3ccccc3)cc2/C=C2/SC(=S)N(CC(=O)O)C2=O)cc1 | 28.2µM* | 1.5% | -15.0% | -2.8% | 1.6% | 22.5% | 75.2* | x | 67.5*
Cc1cc(NC(=O)CSc2ccc(-c3nc4cc(C)c(C)cc4[nH]3)cn2)no1 | -16.4% | -22.5% | 22.7% | 8.3% | 6.5% | -0.4% | x | x | x | TbPGK inh=4.9%
O=C1CN(C(=O)COC(=O)c2ccco2)c2ccccc2N1 | -13.2% | -6.0% | -6.4% | -6.8% | 7.1% | x | x | x | x
COc1cc(/C=N/NC(=O)c2ccccc2O)ccc1OCC(=O)Nc1ccccc1 | 50.1µM* | u | 28.2µM* | 50.1µM* | u | 6.31µM* | 42.3* | 16.8* | u
COc1cc(/C=N/NC(N)=O)ccc1OCC(=O)Nc1ccc(C)c(C)c1 | 28.2µM* | u | 31.6µM* | 89.1µM* | u | u | 42.3* | x | 75.7*
Cc1cc(=O)[nH]c(N/N=C/c2c(O)n(-c3ccccc3)c(=O)c3ccccc23)n1 | 22.4µM* | u | 0.5% | -25.3% | -9.1% | 44.7µM* | 75.2* | x | 60.1*
CC1(OC(=O)C2CCCC2)C(=O)C=C2C=C(c3ccsc3)N(C3CCCCC3)C=C2C1=O (centres undefined) | -4.4% | -2.1% | 36.9% | -21.9% | -24.3% | -18.2% | x | x | x
COc1ccc(S(=O)(=O)N2CCN(C(=O)/C=C/c3ccco3)CC2)cc1 | 50.1µM* | -5.3%[11.6 µM] | 22.4µM* | u | 4.4% | x | 67* | 67* | 75.7*
CC(C)c1ccc2oc(-c3cc(NC(=O)c4cccnc4)ccc3Cl)nc2c1 | u | x | 8.2% | -10.3% | -28.5% | 6.2% | x | x | x
O=C(O)CCCN1C(=O)/C(=C/c2cn(-c3ccccc3)nc2-c2cccs2)SC1=S | 28.2µM* | 50.1µM* | 35.5µM* | u | -29.1% | 22.4µM* | 42.3* | x | 75.7*
O=C(c1ccncc1)N1CCC[C@@]2(CCN(Cc3cc(C(F)(F)F)cc(C(F)(F)F)c3)C2)C1 | x | x | x | -3.2%[60.1 µM] | x | x | x | x | x
O=C(COc1ccc(/C=N/NC(=O)c2ccccc2O)cc1)Nc1ccccc1 | u | -35.6% | u | u | 5.9% | 17.8µM* | x | 47.4* | x | TbPGK inh=14.6µM*
CCc1cccc(CC)c1NC(=O)CSc1nc2ccc(N3C(=O)C4C5C=CC(C5)C4C3=O)cc2s1 (centres undefined) | -13.2% | 7.8% | -6.3% | -1.1% | 0.2% | -16.5% | x | x | x
C/C(=N\NC(=O)Cc1cccn1C)c1ccco1 | -6.4% | -9.1% | -23.2% | -19.5% | -15.0% | 2.4% | x | x | x

Assay outcomes: PubChem, National Center for Advancing Translational Sciences (NCATS)
